Results taken from PubChem BioAssay (NCATS).
Inconclusive results are not listed. Entries that show only a call come without a potency. Activity calls are given as the source filed them. Unless noted, calls come from the whole dose curve; as a rule, active = well fitted curve in the direction sought with a large enough effect; inconclusive = small, poorly fitted or top-dose-only effect, or another doubt; inactive = no such curve, though single readings can be large; an effect the other way counts as inactive or inconclusive.

Assays:
[1] = molecular target: Cytochrome P450 1A2 (Homo sapiens) (UniProt P05177); assay: p450-cyp1a2 (AID 410; calls by dose curve)
How it was run: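 20nM CYP1A2, 100uM Luciferin-ME (=Km), 100mM KPO4; cpd 10 min RT; +NADPH regen, 60 min RT; stop/detect 20 min; luminescence. Normalized to furafylline 57 uM = full inhibition.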

[2] = molecular target: Glucocorticoid receptor (Homo sapiens) (UniProt P04150); assay: GR-GFP Redistribution (AID 450;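 active = compounds whose dose series gives a full or clear partial fitted curve of increased nuclear translocation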; note: potency is the fitted concentration of half-maximal effect); conditions: U2OS GR-GFP nuclear translocation, laser cytometry, 2 h
[3] = molecular target: Glucocorticoid receptor (Homo sapiens) (UniProt P04150); assay: GR-EFC Redistribution (AID 451; calls by dose curve; note: potency is the fitted concentration of half-maximal effect); conditions: CHO-K1 GR-EFC translocation, beta-gal luminescence, 2 h
How it was run: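 CHO-K1 cells expressing nuclear EA and GR-ED fragments of b-gal; compounds titrated up to 46 uM final, 2 h at 37 C. GR nuclear translocation read as complemented b-gal luminescence after 1 h RT detection.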

[4] = molecular target: Mitogen-activated protein kinase 10 (Mus musculus) (UniProt Q61831); assay: JNK3 AlphaScreen Assay (AID 530; active = well fitted curve in either direction with a large enough effect, not every such curve was filed as active;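 note: kinase came from lysate of stimulated human HepG2 cells; signal reports phosphorylation of biotinylated GST-cJun 1-79 at Ser73 with 10 µM ATP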)
How it was run: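 HepG2 lysate (IL-1b/TNFa pre-activated) + biotin-GST-cJun 1-79 + anti-pSer73 cJun; cpd titration, 15 min RT; ATP 10 uM start; Tris pH 7.6, MgCl2, DTT, vanadate; beads in EDTA buffer; AlphaScreen.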

[5] = molecular target: 3',5'-cyclic-AMP phosphodiesterase 4B (Homo sapiens) (UniProt Q07343); assay: qHTS Assay for Inhibitors of PDE-IV (AID 607; active = well fitted activation curve with a large enough effect in the main read-out, with a control signal flat, not every such curve was filed as active)
How it was run: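 The readout is membrane depolarisation from a cAMP-sensing CNG channel, detected with a potential dye at ex 535/em 590. Cells were HEK293-derived (endogenous PDE-IV) at 1000 cells/well, titrated up to 22.9 uM final.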

[6] = molecular target: Ubiquitin carboxyl-terminal hydrolase 1 (Homo sapiens) (UniProt O94782); assay: Inhibitors of USP1/UAF1: Pilot qHTS (AID 504865);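 note: rhodamine fluorescence freed from ubiquitin-rhodamine substrate followed over time; top concentration of the series differs between compounds; nearly all actives have a fitted effect of over 35% in size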
How it was run: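 Deubiquitinase activity followed as kinetic rhodamine fluorescence release from 150 nM Ub-Rho. 1 nM USP1/UAF1 with compound, after 15 min room-temperature preincubation, in HEPES pH 7.8 buffer containing TCEP, EDTA, BSA and Tween-20.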

[7] = molecular target: DNA dC->dU-editing enzyme APOBEC-3G (Homo sapiens) (UniProt Q9HC16); assay: qHTS for inhibitors of Vif-A3G interactions: Validation (AID 588379)
How it was run: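 Yellow fluorescence (Ex 488, Em 500-530) of Vif-coexpressing HeLa A3G-eYFP cells, scanned by Acumen cytometer, reports blocked A3G degradation. Cells plated at 700/well overnight at 37 deg C before compound addition, then a further overnight compound incubation at 37 deg C.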

[8] = test system: Zika virus NS2B-NS3 protease; assay: Primary screen GU AMC qHTS for Zika virus inhibitors (AID 1347154); note: nearly all actives have a fitted effect of over 70% in size
How it was run: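 Unlinked Zika NS2B hydrophilic domain–NS3 protease complex at 25 nM in 10 mM Tris-HCl pH 8.0, 0.01% Tween 20, with an AMC peptide substrate. Fluorescence change (340/450 nm) over 15 min at room temperature, normalized to controls, fitted to 4-parameter Hill.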

[9] = molecular target: Rap guanine nucleotide exchange factor 3 (Homo sapiens) (UniProt O95398); assay: Confirmatory qHTS for antagonist of cAMP-regulated guanine nucleotide exchange factor 3 (EPAC1) (AID 1645880); note: nearly all actives have a fitted effect of over 55% in size
How it was run: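 Released BODIPY-GDP fluoresces less than Rap1-bound BODIPY-GDP; the signal is followed at 480/540 nm at 5-min intervals over 30 min, after 5 min at room temperature. Reactions contain 100 nM EPAC1, 250 nM RAP1B-BODIPY-GDP and 50 uM GDP; results are normalized to ATA and DMSO.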

[10] = molecular target: Rap guanine nucleotide exchange factor 3 (Homo sapiens) (UniProt O95398); assay: Confirmatory qHTS for agonist of cAMP-regulated guanine nucleotide exchange factor 3 (EPAC1) (AID 1645881);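 note: EPAC1 catalysed release of BODIPY-GDP from Rap1B seen as fluorescence loss; nearly all actives have a fitted effect of over 75% in size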
[11] = molecular target: Rap guanine nucleotide exchange factor 4 (Homo sapiens) (UniProt Q8WZA2); assay: Confirmatory qHTS for agonist of cAMP-regulated guanine nucleotide exchange factor 4 (EPAC2) (AID 1645884);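 note: nucleotide exchange releases bodipy-GDP from Rap1 and this lowers its fluorescence; nearly all actives have a fitted effect of over 65% in size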
[12] = molecular target: Rap guanine nucleotide exchange factor 4 (Homo sapiens) (UniProt Q8WZA2); assay: Confirmatory qHTS for antagonist of cAMP-regulated guanine nucleotide exchange factor 4 (EPAC2) (AID 1645885); note: potency is the fitted concentration of half-maximal effect; nearly all actives have a fitted effect of over 25% in size
[13] = molecular target: Cytochrome P450 2D6 (Homo sapiens) (UniProt P10635); assay: qHTS Assay for Inhibitors and Substrates of Cytochrome P450 2D6 (AID 891); note: potency is the fitted concentration of half-maximal effect; nearly all actives have a fitted effect of over 60% in size
How it was run: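 Luminescent read-out of luciferin formed by 5 nM human CYP2D6 demethylating 30 uM Luciferin-ME EGE (Km level) over 60 min at room temperature after NADPH regeneration addition. Data normalized to full inhibition by 1.43 uM quinidine.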

[14] = qHTS Assay for Lipid Storage Modulators (AID 1519; calls by dose curve); conditions: Drosophila S3 cells, BODIPY lipid droplet/cell ratio, laser cytometry, cells loaded with oleic acid
How it was run: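 Cells seeded at 5,000 per well were treated with compounds over a concentration series and loaded with oleic acid (400 uM, as added). Lipid droplet fluorescence (488 nm excitation, 500-530 nm channel) was read by laser-scanning cytometry and normalized to 20 uM Triacsin C.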

Sequence of Glucocorticoid receptor (Homo sapiens) (P04150 whole entry, looked up, the tested form may be a part): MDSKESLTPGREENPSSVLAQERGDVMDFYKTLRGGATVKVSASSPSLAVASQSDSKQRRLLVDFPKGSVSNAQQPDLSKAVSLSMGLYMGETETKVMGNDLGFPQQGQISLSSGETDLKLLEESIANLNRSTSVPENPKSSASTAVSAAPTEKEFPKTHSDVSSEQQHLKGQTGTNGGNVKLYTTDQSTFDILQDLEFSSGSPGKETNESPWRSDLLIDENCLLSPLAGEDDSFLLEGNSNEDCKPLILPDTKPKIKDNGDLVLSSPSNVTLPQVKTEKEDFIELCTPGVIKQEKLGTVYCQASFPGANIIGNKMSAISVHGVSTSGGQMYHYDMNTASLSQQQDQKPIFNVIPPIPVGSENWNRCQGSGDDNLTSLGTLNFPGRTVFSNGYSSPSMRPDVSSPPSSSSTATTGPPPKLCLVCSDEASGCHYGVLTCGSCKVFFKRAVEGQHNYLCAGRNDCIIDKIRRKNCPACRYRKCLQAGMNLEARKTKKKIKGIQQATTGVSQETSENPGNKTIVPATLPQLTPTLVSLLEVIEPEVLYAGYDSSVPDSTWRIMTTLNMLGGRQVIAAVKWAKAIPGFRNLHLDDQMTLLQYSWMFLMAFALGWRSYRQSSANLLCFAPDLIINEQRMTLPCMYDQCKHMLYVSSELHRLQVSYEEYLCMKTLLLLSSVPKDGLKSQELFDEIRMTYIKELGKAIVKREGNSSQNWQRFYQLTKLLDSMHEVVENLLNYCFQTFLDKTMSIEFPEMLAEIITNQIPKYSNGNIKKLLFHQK
Sequence of DNA dC->dU-editing enzyme APOBEC-3G (Homo sapiens) (Q9HC16 whole entry, looked up): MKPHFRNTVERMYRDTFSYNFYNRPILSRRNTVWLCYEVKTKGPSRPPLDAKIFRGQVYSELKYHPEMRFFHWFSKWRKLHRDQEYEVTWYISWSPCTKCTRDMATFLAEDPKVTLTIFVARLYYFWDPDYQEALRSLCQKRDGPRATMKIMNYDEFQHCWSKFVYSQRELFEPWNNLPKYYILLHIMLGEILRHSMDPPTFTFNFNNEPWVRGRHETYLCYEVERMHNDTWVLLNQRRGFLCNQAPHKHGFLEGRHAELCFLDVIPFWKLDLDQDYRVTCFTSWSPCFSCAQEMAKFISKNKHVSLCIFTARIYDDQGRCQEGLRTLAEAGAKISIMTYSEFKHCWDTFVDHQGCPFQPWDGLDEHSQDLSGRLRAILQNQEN
Sequence of 3',5'-cyclic-AMP phosphodiesterase 4B (Homo sapiens) (Q07343 whole entry, looked up): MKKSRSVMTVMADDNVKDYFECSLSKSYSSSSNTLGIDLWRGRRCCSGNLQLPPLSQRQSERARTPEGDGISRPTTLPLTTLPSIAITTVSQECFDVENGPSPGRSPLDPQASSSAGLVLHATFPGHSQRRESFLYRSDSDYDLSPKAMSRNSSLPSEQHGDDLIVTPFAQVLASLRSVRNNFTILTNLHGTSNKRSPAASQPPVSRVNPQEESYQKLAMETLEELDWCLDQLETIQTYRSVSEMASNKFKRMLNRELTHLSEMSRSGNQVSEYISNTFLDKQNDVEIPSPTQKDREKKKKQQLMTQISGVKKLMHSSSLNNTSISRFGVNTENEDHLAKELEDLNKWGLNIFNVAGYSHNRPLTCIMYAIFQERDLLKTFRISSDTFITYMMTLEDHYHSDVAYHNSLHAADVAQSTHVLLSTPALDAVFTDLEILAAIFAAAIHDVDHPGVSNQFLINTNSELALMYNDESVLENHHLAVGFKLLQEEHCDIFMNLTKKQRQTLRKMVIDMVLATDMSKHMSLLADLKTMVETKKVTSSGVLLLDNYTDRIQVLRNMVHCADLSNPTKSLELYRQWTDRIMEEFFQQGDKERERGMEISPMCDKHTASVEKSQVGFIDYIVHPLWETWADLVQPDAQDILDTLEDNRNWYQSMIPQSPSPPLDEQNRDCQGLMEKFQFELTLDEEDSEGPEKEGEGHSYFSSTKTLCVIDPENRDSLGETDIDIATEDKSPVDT
Sequence of Ubiquitin carboxyl-terminal hydrolase 1 (Homo sapiens) (O94782 whole entry, looked up): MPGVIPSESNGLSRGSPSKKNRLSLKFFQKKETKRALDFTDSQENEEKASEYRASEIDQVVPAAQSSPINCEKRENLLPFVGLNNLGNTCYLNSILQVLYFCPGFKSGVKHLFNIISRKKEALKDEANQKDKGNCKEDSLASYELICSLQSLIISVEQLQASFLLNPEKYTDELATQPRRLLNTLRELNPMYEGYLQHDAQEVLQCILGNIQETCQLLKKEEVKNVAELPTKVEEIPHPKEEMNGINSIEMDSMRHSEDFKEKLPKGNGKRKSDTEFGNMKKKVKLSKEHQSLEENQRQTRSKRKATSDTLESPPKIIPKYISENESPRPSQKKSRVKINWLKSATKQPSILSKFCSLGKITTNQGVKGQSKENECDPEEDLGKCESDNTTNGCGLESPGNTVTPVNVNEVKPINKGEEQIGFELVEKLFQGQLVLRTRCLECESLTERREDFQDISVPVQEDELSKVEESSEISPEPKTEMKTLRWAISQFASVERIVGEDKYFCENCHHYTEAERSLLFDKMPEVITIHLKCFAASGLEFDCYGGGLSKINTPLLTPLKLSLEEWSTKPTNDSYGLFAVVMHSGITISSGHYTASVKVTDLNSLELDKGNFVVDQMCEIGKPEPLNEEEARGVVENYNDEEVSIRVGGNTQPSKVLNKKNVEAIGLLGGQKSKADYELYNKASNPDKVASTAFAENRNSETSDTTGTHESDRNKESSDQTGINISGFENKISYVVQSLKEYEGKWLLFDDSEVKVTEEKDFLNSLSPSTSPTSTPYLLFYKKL
Sequence of Cytochrome P450 1A2 (Homo sapiens) (P05177 whole entry, looked up): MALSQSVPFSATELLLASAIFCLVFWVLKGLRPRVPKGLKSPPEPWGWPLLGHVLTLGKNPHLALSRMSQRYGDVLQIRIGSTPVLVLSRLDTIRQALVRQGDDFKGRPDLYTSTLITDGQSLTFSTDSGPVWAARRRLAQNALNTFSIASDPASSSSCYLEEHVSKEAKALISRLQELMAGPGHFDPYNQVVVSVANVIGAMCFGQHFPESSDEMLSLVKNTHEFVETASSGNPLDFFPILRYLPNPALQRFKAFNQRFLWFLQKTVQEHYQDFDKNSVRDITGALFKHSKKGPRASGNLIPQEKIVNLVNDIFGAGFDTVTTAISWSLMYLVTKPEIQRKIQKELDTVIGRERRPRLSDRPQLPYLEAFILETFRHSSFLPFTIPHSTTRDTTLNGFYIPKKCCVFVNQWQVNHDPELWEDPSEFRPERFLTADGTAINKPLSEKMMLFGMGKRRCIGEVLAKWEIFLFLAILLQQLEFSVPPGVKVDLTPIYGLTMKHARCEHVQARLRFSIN
Sequence of Rap guanine nucleotide exchange factor 4 (Homo sapiens) (Q8WZA2 whole entry, looked up): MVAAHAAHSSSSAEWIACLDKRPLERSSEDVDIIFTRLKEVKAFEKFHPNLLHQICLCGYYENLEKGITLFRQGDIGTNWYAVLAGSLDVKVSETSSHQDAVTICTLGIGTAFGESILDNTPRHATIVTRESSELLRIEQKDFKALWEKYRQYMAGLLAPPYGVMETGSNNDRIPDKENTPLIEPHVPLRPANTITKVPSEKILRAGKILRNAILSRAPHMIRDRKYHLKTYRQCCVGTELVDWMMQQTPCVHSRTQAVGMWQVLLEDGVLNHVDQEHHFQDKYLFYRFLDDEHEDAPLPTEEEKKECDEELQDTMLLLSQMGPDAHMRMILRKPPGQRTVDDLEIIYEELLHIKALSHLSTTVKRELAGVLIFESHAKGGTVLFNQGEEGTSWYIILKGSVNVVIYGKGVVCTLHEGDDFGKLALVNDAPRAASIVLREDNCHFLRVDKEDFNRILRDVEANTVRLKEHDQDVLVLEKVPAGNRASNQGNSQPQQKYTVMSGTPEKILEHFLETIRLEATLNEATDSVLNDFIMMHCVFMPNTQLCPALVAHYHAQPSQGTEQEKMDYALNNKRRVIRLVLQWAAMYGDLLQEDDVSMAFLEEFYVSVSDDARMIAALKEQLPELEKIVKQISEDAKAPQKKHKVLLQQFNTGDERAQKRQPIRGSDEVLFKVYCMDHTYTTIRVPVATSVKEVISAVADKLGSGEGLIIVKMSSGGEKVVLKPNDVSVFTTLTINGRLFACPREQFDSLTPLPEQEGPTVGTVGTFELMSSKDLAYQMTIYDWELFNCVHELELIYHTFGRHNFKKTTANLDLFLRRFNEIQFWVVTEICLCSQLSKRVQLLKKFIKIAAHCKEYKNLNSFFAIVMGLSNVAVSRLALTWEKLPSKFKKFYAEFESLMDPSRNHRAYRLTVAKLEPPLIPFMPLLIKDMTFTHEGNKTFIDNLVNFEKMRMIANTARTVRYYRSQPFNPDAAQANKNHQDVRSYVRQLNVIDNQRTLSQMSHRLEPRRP
Sequence of Cytochrome P450 2D6 (Homo sapiens) (P10635 whole entry, looked up): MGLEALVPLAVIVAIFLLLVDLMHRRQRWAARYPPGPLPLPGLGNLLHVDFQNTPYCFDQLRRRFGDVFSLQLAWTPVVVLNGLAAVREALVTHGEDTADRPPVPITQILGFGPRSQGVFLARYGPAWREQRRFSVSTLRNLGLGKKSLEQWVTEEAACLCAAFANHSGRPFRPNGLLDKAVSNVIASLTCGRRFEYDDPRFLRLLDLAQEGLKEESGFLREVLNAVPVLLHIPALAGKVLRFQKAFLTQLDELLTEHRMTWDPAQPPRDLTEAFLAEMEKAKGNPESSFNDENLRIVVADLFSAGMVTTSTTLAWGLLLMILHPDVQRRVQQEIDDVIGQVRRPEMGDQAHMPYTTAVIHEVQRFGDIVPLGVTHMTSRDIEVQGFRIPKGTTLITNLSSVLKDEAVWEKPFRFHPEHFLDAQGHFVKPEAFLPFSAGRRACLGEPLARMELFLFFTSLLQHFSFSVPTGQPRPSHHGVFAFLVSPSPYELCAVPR

Row | Structure (SMILES) | Potency [1] | Potency [2] | Potency [3] | Potency [4] | Potency [5] | Potency [6] | Potency [7] | Potency [8] | Potency [9] | outcome [10] | outcome [11] | Potency [12] | Potency [13] | activity change, negative = inhibition ([14]; at 57.5 µM (top of the series)) | max response ([14]; measured here: cell count channel max response) | max response ([14]; measured here: lipid channel max response)
1 | CC[C@]1(c2ncc[nH]2)Cc2ccccc2O1 | inactive | > 46 µM (inactive) | > 46 µM (inactive) | inactive | inactive | inactive | inactive | inactive | inactive | inactive | inactive | 44.1 µM (active) | – | – | – | –
2 | CCOC(=O)[C@H](N)/C=C(\C)CP(=O)(O)O | inactive | – | > 46 µM (inactive) | inactive | inactive | inactive | inactive | inactive | – | – | – | – | 2 µM (active) | -3.23% (inactive) | 1.46% | -0.232%
